From PubChem BioAssay AID2551 (National Center for Advancing Translational Sciences (NCATS), 2010)
Out of some 310,000 compounds screened, about 17,000 (5.5%) were called active. Not shown: some 11% with an inconclusive outcome. The sample as a whole holds a higher share of actives than the screen did. A number with no mark means an inactive call. Calls follow the shape of the dose curve; as a rule, active = well fitted inhibition curve with a large enough effect; inconclusive = small, poorly fitted or top-dose-only effect, or effect the other way; inactive = no such curve, though single readings can be large or run the other way.

biological target: Nuclear receptor ROR-gamma (Mus musculus) (UniProt P51450); assay: qHTS for inhibitors of ROR gamma transcriptional activity; conditions: Drosophila S2 Gal4-RORgamma UAS-luciferase reporter, 20 h; series mostly up to 53.6 µM; activity change, negative = inhibition: at the top concentration; also: nearly all actives have a fitted effect of over 60% in size
Sequence (P51450 whole entry, looked up, the tested form may be a part): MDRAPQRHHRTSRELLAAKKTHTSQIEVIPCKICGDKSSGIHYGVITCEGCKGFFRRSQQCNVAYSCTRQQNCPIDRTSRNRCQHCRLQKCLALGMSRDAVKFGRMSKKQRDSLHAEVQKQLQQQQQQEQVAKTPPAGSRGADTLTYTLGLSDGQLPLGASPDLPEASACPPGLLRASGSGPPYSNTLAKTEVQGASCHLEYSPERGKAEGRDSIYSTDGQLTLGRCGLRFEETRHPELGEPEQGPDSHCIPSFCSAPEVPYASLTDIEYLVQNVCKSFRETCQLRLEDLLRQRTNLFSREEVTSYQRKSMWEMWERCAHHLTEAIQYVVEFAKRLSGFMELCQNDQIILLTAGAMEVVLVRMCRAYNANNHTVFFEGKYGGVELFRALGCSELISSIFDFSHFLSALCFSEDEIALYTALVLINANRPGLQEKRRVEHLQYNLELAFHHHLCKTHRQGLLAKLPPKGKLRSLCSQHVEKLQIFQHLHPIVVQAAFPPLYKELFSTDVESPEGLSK
In short: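 Schneider cells (Drosophila), stable Gal4 DBD–ROR gamma + UAS-luc; 1 hr cmpd preincubation; Cu2+ induction 700 uM final; 20 hr ambient; luminescence.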
% is scaled to controls: 0 for no effect and ±100 for the full control effect; potency is read from the fitted curve at half-maximal effect.

Row | Compound | activity change, negative = inhibition | Potency
1 | CC(C)(C)c1ccc(C(=O)N2CCC(C(=O)N3CCCCC3)CC2)cc1 | 17.5% | –
2 | CN(Cc1ccc(F)cc1Cl)S(=O)(=O)c1cccs1 | 13.6% | –
3 | COc1ccc(S(=O)(=O)NCCOc2ccccc2)cc1F | 29.1% | –
4 | O=C(CN1CCN(c2ccc(Cl)cc2)CC1)c1ccccc1 | 0.492% | –
5 | O=C(NCCOc1cccnc1)c1ccc(OC2CCN(Cc3ccccn3)CC2)cc1 | -11.4% | –
6 | O=C(c1ccccc1)c1ccc(C(=O)N2CCN(c3ccccc3)CC2)cc1 | -4.53% | –
7 | O=C(Nc1nnc(C2CC2)s1)c1ccccn1 | – | 1.12 µM (active)
8 | CCOC(=O)c1ccc(NC(=O)c2cc(=O)[nH]c3ccccc23)cc1 | 5.91% | –
9 | CC1(C)Cc2c(sc(NC(=O)C(=O)N3CCOCC3)c2C#N)CO1 | 11.5% | –
10 | COc1cccc(NC(=O)c2ccccc2SC)c1 | 36% | –
11 | CCc1ccc(Oc2coc3cc(O)ccc3c2=O)cc1 | -36.1% | –
12 | COc1ccccc1C1CCN(C(=S)Nc2ccc(Br)cc2)CC1 | – | 5.01 µM (active)
13 | CC1=CC(C)(C)Nc2ccc(OC(=O)C(Cc3ccccc3)N3C(=O)C4CCCCC4C3=O)cc21 (stereo unspecified) | -35.1% | –
14 | Cc1cc(C)nc(NC2=NCC(=O)N2c2ccc(Cl)cc2)n1 | – | 0.224 µM (active)
15 | Cc1cc(=O)n2nc(N3CCCC(C(=O)NCc4cccc(Cl)c4)C3)sc2n1 (stereo unspecified) | -0.13% | –
16 | COc1ccc(CCn2c(=N)c(C(=O)NCC3CCCO3)cc3c(=O)n4cccc(C)c4nc32)cc1OC (stereo unspecified) | -28% | –
17 | CC1Cc2ccccc2N1C(=O)c1cc2sccc2n1Cc1ccccc1 (stereo unspecified) | 27.1% | –
18 | COc1ccc(-c2nc(CS(=O)CC(=O)NCc3cccnc3)c(C)o2)cc1OC (stereo unspecified) | – | 11.2 µM (active)
19 | CCCCSc1nnc(-c2ccc(NC(=O)CC)cc2)n1C | 27.9% | –
20 | COCCNC(=S)Nc1cc(S(=O)(=O)N2CCOCC2)ccc1N1CCCCC1 | – | 0.891 µM (active)
21 | O=c1cc(N2CCCCC2)c(-c2ccccc2)nn1Cc1cccc(F)c1 | -0.464% | –
22 | C=CCOC(=O)C1=C(C)OC(N)=C(C#N)C1c1ccc(F)cc1 (stereo unspecified) | -3.91% | –
23 | N=c1oc2ccccc2cc1C(=O)NCc1ccccc1 | 3.1% | –
24 | O=C(NCCc1ccc(Cl)cc1)c1cccc(N2CCCC2=O)c1 | 41.2% | –
25 | Cc1nc(NC(=O)c2ccc3c(c2)OCCO3)ccc1Br | -8.45% | –
26 | O=C(C[n+]1ccccc1)N/N=C/c1ccc(O)cc1 | 0.902% | –

Row | Compound | activity change, negative = inhibition | Potency
27 | COc1ccc(/C=C2/C(=O)N(c3ccccc3)N=C2C)c(OC)c1 | 20.8% | –
28 | O=C(Nc1ccc(F)cc1)C(=O)c1cn(CC(=O)N2CCOCC2)c2ccccc12 | 26% | –
29 | C=CC(=O)c1ccc2ccccc2c1 | – | 0.631 µM (active)
30 | CCCCc1nc2c(=O)[nH]c3ccccc3c2o1 | 5.13% | –
31 | COc1cc(NS(=O)(=O)c2ccc(NC(=S)NC(=O)c3ccc(Br)cc3)cc2)ncn1 | 30% | –
32 | COc1ccccc1CNC(=O)c1ccc(CS(=O)(=O)c2ccccc2)o1 | 28.3% | –
33 | CCC1=C/C(=C\c2ccc3c(c2)OCO3)C(=O)S1 | 24.2% | –
34 | O=c1[nH]c(NCCO)nnc1Cc1ccc(Cl)cc1 | -12.4% | –
35 | Cc1ccccc1C(=O)Nc1ccccc1NC(=O)c1ccccc1C | -10.9% | –
36 | Cc1ccc(Nc2nc(N)nc(CSc3nnc(C)s3)n2)cc1 | 21.9% | –
37 | COC(=O)c1ccc(COC(=O)c2cnc(Cl)c(Cl)c2)cc1 | 2.5% | –
38 | Cc1ccc(S(=O)(=O)c2nnn3c2nc(N2CCN(c4ccccn4)CC2)c2ccccc23)cc1 | -12.8% | –
39 | COc1ccc(N(CC(=O)N2CCOCC2)S(=O)(=O)c2ccccc2)cc1Cl | -7.47% | –
40 | O=C(Nc1ccccc1)/C(=C/c1ccc([N+](=O)[O-])cc1)NC(=O)c1ccccc1 | -5.91% | –
41 | O=C1C(=O)N(CC2COc3ccccc3O2)c2ccccc21 (stereo unspecified) | -0.423% | –
42 | COc1ccc(CCNC(=S)NC(=O)/C=C/c2ccc(C)cc2)cc1OC | – | 3.16 µM (active)
43 | Cc1cc(NC(=O)CCC2COc3ccccc3O2)no1 (stereo unspecified) | 39.4% | –
44 | COC(=O)CSc1nnc(NC(=O)CCc2ccccc2)s1 | -29.2% | –
45 | O=C(NC(=S)N1CCN(Cc2ccccc2)CC1)c1ccccc1 | – | 1 µM (active)
46 | O=C(N/C(=C\c1ccc([N+](=O)[O-])cc1)C(=O)N1CCOCC1)c1cccc(Br)c1 | 18.2% | –
47 | CN(Cc1c(F)cccc1Cl)S(=O)(=O)c1cccs1 | -26.5% | –
48 | C/C(=N\NC(=O)Cc1ccc(Cl)cc1)c1ccccn1 | – | 0.398 µM (active)
49 | Cc1cccc(C(=O)OCC(=O)NCC(C)C)c1O | 39% | –
50 | CCc1ccc(NC(=O)CN2CCC(C(=O)c3ccc(OC)cc3)CC2)cc1 | -0.195% | –
51 | O=C1c2ccccc2NC(c2ccc(-c3cccc(Cl)c3)o2)N1O (stereo unspecified) | – | 11.2 µM (active)
